The full list was thinned out, with hits kept by preference.
FECH inh – blocks human mitochondrial ferrochelatase activity | P22830 | purified FECH, Ni-mesoporphyrin absorbance 550 nm | calls only at 10 µM (by protocol) | 3.3% of 20,000 active | AID 1671448;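 active means enzyme reaction rate more than 3 SD below the solvent-only control wells on the same plate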;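 further: lower slope than DMSO wells means FECH inhibition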
Target sequence (P22830 whole entry, looked up): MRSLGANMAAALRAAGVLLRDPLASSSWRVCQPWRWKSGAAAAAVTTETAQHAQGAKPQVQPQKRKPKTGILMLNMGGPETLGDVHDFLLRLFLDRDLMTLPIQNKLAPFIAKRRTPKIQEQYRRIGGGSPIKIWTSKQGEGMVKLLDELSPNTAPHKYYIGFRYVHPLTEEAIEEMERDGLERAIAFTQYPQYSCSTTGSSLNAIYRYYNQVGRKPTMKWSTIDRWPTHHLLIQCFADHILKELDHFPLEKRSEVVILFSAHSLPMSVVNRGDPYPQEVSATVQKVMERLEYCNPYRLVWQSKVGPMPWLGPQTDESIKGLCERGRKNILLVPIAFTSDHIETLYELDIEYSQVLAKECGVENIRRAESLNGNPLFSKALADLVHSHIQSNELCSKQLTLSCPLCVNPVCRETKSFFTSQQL
The depositor's hits bear a star.

CC(c1ccc(-c2ccccc2CN2CCNCC2)cc1)N1CCOCC1 (stereo not given) was read as FECH inh inactive.
For CC(c1nn2c(Cc3ccccc3)nnc2s1)n1cncn1 (stereo not given) the results were FECH inh inactive.
Screening CC(=O)Nc1ccc(NC(=O)CN2C(=O)CN(C)C(=O)c3ccccc32)cc1 returned FECH inh inactive.
Screening CCc1ccc(S(=O)(=O)NCCn2c(-c3ccc(C)cc3)nc3cccnc32)cc1 returned FECH inh inactive.
`CCOC(=O)c1cc2n(n1)CC(C)(C(=O)NCCC(C)C)N(c1cc(OC)cc(OC)c1)C2=O` (stereo not given) gave FECH inh inactive.
For CCc1ccc(NC(=O)CN2CCN(Cc3ccc(F)cc3Cl)S2(=O)=O)cc1 the results were FECH inh inactive.
COc1ccc(CNc2nc3nc(CNc4ccccc4Cl)cc(=O)n3[nH]2)cc1 was read as FECH inh inactive.
`CCOc1c(Nc2ccc(C)c(Cl)c2)c(=O)c1=O` gave FECH inh inactive.
`O=C(c1nccc2ccccc12)N1CCN(Cc2cccc(F)c2)CC1` gave FECH inh inactive.
For CO[C@H]1COC[C@@H]1NCC(=O)Nc1cccc(F)c1C the results were FECH inh inactive.
`CN(C)c1ncc(-c2nccn2Cc2ccccc2C(F)(F)F)cn1` gave FECH inh inactive.
For Cc1ccn2c(=O)cc(COc3cccc(NC(=O)COc4ccccc4Cl)c3)nc2c1 the results were FECH inh inactive.
`Cc1ccc(-c2nc3cccnc3n2CCNS(=O)(=O)c2ccc(C(C)C)cc2)cc1` gave FECH inh inactive.
COCC(NC(=O)c1cc(C)nc2c(C)cccc12)c1ccnn1C (stereo not given) was read as FECH inh inactive.
Screening Cc1ccc(C2=CC(c3ccc(Cl)cc3)n3nc(NC(=O)c4ccco4)nc3N2)cc1 (stereo not given) returned FECH inh active.
Screening Cc1ccc(N2C(=O)CCS2(=O)=O)cc1S(=O)(=O)N(C)c1ccccc1 returned FECH inh inactive.
CCCNc1ncc(CN2CCN(c3nccc4ccccc34)CC2)cn1 was read as FECH inh inactive.
`Cc1ccc(CN2c3ccccc3-c3nc(SCC(=O)Nc4ccc(F)c(Cl)c4)ncc3S2(=O)=O)cc1` gave FECH inh active.
For CCc1c(C)nc2ncnn2c1Sc1ccccc1NC(=O)c1cccc(F)c1 the results were FECH inh inactive.
For Cc1ccc(CN2CCCN(CC(=O)Nc3ccc(C)cc3)S2(=O)=O)cc1 the results were FECH inh active.
Screening Cc1ccccc1Nc1nc(N2CCC(C)CC2)nc2c1cnn2-c1ccccc1 returned FECH inh inactive.
Screening Cc1ccc(C(C)NC(=O)CN2CCC(O)(CN3CCCC3)CC2)cc1 (stereo not given) returned FECH inh active.
NC(=O)C1CCN(S(=O)(=O)c2ccc(N3C(=O)CCS3(=O)=O)cc2)CC1 was read as FECH inh inactive.
Cc1cccnc1CN1CCN(Cc2ccc(-c3ccn[nH]3)o2)CC1 was read as FECH inh inactive.
Screening CN(CC(=O)c1ccc(O)cc1)Cc1cccc2c1OCO2 returned FECH inh inactive.
`COc1ccc(OC)c(S(=O)(=O)N2CCC(n3c(-c4ccccc4)nc4cccnc43)CC2)c1` gave FECH inh inactive.
For COc1cccc(NC(=O)CN2CCN(Cc3ccc(C)cc3)S2(=O)=O)c1 the results were FECH inh active.
Screening CCc1nc([C@H]2CN(C)C[C@@H]2C(=O)N2CCC(O)CC2)c(C)[nH]1 returned FECH inh inactive.
COc1ccc(Cl)cc1NCc1cc(=O)n2[nH]c(NCc3ccccc3)nc2n1 was read as FECH inh inactive.
Cc1cc(C)n2nc(CN(C(=O)c3cccc(Cl)c3)c3ccccc3)nc2n1 was read as FECH inh inactive.
Screening COc1cccc(-c2cc(N3CCN(C(=O)Nc4ccccc4OC)CC3)ncn2)c1 returned FECH inh inactive.
Screening COc1ccccc1NCc1cc(=O)n2[nH]c(-c3ccc(C(C)(C)C)cc3)nc2n1 returned FECH inh inactive.
Screening CCOc1ccccc1NC(=O)Nc1ccc(Sc2c(CC)c(C)nc3ncnn23)cc1 returned FECH inh inactive.
COc1ccc(S(=O)(=O)NCCn2c(-c3ccccc3)nc3cccnc32)cc1 was read as FECH inh inactive.
For Cc1ccccc1-c1nc2nc(CN3CCOCC3)cc(=O)n2[nH]1 the results were FECH inh inactive.
For Cc1ccccc1C1=CCN(c2ncc(NS(=O)(=O)c3ccc(F)c(F)c3)cc2C(=O)O)CC1 the results were FECH inh inactive.
For Cc1cc(C)n2nc(CN(C(=O)c3ccccc3)c3cccc(Cl)c3)nc2n1 the results were FECH inh active.
`COCCn1c(CNC(=O)c2ccc(OC)cc2OC)nc2cccnc21` gave FECH inh inactive.
COc1ccc(CCN2CC(NC(=O)c3cc(C(C)C)[nH]n3)CC2=O)cc1 (stereo not given) was read as FECH inh inactive.
For CCC(NC(=O)CCC(=O)NC1CCCCCCC1)c1ccnn1C (stereo not given) the results were FECH inh active.
For CN1CCN(C(=O)c2cc3n(n2)CC(C)(C(=O)NCc2ccc(F)cc2)N(C)C3=O)CC1 (stereo not given) the results were FECH inh inactive.
Cc1ccc(Cl)cc1NC(=O)CN1CCCN(Cc2ccccc2Cl)S1(=O)=O was read as FECH inh active.
`CC(C)Oc1ccc(CNc2ncnc3oc4c(c23)CCCC4)cc1` gave FECH inh inactive.
`COc1ccc(NC(=O)CN(C)S(=O)(=O)c2ccc(C(=O)N3CCOCC3)s2)cc1` gave FECH inh active.
Screening Cc1cc(F)ccc1-c1c(-c2ccccc2)ncn1CCCn1ccnc1 returned FECH inh inactive.
`CCOc1ccc(CCNC(=O)c2cccn2-c2nnc(N3CCCCC3)s2)cc1` gave FECH inh inactive.
For O=C(CN1c2ccc(F)cc2-c2ccccc2S1(=O)=O)NCCN1CCOCC1 the results were FECH inh inactive.
For CCCC(=O)Nc1nc2n(n1)C(c1ccccc1Cl)C=C(c1ccc(Cl)cc1)N2 (stereo not given) the results were FECH inh active.
For CCN(C(=O)c1cccc(F)c1F)[C@@H]1CCN(c2ccnc(N)n2)C[C@H]1O the results were FECH inh inactive.
`O=C(CCC(=O)N1CCc2cc(S(=O)(=O)N3CCCCC3)ccc21)N1CCOCC1` gave FECH inh inactive.
Screening CCCS(=O)(=O)N1CCN(Cc2nc3cccnc3n2-c2cccc(C)c2)CC1 returned FECH inh inactive.
COc1ccc(-c2cc(C(=O)Nc3ccc(S(N)(=O)=O)cc3)no2)cc1 was read as FECH inh active.
COc1ccc(C2C=C(c3ccccc3)Nc3nc(NC(=O)c4ccccc4)nn32)cc1 (stereo not given) was read as FECH inh inactive.
`CNC(=O)c1ccc(Cn2c(=O)c3cc(OC)c(OC)cc3n(CC(=O)NC3CCCC3)c2=O)cc1` gave FECH inh active.
For CNC(=O)c1ccc(Cn2c(=O)c3cc(OC)c(OC)cc3n(CC(=O)Nc3ccccc3)c2=O)cc1 the results were FECH inh inactive.
For CC(=O)Nc1ccnn1CC1=CCN(Cc2cc(C)ccc2C)CC1 the results were FECH inh inactive.
Cc1ccc(CNc2nc(Nc3ccc(C)c(C)c3)c3cnn(-c4ccccc4)c3n2)cc1 was read as FECH inh inactive.

High-throughput results deposited in PubChem BioAssay by Corson Lab, School of Medicine, Indiana University.
